# Data published in the supplement of paper PMC12819154, “High-throughput peptide-centric local stability assay extends protein–ligand identification to membrane proteins, tissues and bacteria” (Nature Structural & Molecular Biology, 2025).
# Compound: CN[C@@H]1C[C@H]2O[C@@](C)([C@@H]1OC)n1c3ccccc3c3c4c(c5c6ccccc6n2c5c31)C(=O)NC4 [staurosporine]
# Assay: log2 fold change of tryptic peptide abundance, ligand vs vehicle (limited proteolysis) (log2 ratio); higher = more trypsin-susceptible (destabilized)
# Conditions: ligand concentration: 20 uM; sample: K562 cleared lysate; digestion: 4 min, 22 C (HT-PELSA RT4min, Orbitrap Astral)
# Sequence of UniProt O14920 (O14920 whole entry): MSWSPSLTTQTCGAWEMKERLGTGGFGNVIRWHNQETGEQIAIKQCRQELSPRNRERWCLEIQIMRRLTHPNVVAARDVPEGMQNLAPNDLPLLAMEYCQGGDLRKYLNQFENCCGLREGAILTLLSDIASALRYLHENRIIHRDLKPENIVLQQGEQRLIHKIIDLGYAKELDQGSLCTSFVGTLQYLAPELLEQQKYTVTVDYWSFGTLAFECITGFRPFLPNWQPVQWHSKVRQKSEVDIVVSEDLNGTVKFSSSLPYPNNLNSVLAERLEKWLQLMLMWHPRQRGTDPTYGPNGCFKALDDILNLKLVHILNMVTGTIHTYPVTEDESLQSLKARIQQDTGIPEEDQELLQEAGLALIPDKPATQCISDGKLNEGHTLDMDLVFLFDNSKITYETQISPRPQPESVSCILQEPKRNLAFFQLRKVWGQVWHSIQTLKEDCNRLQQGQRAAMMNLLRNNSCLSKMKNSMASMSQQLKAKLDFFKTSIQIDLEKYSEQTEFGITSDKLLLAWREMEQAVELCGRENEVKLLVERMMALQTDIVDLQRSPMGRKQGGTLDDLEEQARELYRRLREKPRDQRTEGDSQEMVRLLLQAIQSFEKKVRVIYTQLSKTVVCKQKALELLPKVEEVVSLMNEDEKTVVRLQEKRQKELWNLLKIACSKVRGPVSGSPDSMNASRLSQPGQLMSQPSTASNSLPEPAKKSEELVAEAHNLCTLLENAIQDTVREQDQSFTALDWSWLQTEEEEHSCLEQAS
# Sequence of UniProt Q00532 (Q00532 whole entry): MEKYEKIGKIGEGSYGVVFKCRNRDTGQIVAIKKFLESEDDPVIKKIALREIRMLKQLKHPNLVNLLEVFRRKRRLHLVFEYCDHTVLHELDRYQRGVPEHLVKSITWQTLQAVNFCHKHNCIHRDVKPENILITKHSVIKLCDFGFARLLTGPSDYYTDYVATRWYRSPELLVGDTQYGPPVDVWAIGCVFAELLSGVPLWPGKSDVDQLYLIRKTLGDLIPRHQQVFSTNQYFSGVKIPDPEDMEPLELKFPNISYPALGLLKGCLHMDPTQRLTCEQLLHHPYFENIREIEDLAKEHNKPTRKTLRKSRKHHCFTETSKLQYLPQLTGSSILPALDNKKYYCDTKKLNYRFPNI
# Sequence of UniProt Q8NEB9 (Q8NEB9 whole entry): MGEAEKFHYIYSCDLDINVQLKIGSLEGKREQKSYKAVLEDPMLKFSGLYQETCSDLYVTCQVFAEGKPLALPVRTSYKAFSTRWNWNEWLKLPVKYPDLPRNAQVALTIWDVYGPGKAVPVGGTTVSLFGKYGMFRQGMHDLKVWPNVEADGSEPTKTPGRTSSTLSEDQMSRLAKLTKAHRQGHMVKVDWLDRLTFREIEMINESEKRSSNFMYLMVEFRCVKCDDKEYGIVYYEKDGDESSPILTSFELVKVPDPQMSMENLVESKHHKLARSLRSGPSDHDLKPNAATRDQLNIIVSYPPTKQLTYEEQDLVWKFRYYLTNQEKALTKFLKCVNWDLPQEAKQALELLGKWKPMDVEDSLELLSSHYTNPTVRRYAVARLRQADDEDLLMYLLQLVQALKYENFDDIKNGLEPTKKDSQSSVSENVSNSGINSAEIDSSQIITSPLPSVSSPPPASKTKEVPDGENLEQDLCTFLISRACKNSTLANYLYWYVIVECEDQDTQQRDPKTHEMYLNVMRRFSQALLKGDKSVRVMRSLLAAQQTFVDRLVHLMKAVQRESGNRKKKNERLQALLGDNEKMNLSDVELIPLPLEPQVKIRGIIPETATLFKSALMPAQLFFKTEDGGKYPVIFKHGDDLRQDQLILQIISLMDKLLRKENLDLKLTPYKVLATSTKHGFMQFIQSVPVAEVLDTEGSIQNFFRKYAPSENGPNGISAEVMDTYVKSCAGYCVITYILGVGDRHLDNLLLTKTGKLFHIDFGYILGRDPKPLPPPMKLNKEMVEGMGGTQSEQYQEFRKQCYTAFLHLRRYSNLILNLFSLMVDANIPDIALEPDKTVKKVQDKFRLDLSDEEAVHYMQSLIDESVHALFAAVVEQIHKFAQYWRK
# Sequence of UniProt P22059 (P22059 whole entry): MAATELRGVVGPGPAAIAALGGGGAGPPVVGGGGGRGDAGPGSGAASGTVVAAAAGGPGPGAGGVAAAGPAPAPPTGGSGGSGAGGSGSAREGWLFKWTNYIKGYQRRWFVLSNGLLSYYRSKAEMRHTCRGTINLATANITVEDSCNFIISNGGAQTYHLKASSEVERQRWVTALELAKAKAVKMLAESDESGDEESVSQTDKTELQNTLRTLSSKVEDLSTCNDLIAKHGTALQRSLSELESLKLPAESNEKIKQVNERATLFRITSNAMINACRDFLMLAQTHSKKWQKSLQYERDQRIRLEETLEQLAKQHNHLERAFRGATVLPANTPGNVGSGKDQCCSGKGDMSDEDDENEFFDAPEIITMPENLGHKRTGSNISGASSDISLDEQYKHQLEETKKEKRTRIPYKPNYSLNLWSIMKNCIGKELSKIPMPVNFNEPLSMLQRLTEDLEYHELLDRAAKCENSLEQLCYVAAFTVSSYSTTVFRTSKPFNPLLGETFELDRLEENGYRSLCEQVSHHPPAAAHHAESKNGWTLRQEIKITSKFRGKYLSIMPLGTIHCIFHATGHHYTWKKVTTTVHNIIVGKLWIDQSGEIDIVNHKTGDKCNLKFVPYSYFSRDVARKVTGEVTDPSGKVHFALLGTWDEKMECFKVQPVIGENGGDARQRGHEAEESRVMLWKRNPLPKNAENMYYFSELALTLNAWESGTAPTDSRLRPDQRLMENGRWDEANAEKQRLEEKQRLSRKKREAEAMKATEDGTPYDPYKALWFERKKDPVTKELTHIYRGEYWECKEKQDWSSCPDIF
# Sequence of UniProt P60842 (P60842 whole entry): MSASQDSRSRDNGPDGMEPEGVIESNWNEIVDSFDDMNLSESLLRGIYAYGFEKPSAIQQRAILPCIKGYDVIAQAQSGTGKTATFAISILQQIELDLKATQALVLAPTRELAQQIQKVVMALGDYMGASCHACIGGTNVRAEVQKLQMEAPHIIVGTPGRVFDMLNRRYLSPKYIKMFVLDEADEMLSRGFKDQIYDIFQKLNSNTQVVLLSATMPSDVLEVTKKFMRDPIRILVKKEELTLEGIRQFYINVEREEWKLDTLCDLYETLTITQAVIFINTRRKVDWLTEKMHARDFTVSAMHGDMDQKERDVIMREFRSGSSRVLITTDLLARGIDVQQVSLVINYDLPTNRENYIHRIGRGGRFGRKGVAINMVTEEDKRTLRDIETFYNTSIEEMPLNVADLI
# Sequence of UniProt Q29RF7 (Q29RF7 whole entry): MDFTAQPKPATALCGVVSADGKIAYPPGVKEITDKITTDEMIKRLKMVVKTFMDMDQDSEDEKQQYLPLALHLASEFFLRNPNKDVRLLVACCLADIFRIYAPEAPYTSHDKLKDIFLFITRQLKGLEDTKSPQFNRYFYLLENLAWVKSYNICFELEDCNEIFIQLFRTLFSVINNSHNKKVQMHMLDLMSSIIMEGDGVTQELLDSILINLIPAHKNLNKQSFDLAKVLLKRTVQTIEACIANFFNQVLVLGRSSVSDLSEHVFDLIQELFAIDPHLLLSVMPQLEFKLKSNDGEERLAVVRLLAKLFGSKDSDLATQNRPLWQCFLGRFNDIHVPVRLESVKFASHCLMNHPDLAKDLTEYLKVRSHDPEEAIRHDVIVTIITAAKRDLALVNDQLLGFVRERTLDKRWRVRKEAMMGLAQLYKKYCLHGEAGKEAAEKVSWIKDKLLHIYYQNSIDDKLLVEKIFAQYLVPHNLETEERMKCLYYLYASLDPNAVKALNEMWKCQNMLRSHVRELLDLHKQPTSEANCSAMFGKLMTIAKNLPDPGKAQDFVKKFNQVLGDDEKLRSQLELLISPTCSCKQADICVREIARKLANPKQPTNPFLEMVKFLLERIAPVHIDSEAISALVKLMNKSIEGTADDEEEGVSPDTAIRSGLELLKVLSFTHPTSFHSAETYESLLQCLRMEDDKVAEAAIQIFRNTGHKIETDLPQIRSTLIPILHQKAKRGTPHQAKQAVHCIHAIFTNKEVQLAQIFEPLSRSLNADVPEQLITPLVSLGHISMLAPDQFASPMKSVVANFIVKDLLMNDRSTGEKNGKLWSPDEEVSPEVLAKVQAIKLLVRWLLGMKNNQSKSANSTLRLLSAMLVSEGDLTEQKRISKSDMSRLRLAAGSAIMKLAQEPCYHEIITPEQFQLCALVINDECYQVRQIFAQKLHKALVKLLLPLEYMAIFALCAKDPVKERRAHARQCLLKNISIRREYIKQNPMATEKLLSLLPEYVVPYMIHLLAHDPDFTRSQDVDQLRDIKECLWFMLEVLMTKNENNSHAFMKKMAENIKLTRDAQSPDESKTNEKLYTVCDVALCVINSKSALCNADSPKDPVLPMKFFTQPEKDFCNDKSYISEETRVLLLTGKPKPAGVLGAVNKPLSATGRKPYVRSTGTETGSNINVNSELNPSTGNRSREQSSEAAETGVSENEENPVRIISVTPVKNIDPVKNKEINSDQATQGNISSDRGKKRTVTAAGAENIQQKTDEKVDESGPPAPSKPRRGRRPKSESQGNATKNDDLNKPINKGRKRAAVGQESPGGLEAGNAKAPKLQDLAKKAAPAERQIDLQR
# Sequence of UniProt Q70IA6 (Q70IA6 whole entry): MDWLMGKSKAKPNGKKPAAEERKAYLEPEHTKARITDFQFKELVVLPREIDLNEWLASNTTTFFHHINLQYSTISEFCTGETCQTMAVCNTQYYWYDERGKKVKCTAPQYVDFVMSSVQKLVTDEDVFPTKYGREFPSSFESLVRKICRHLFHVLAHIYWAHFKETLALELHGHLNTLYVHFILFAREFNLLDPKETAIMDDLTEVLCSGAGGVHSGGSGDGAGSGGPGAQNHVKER
# Sequence of UniProt Q9BVG4 (Q9BVG4 whole entry): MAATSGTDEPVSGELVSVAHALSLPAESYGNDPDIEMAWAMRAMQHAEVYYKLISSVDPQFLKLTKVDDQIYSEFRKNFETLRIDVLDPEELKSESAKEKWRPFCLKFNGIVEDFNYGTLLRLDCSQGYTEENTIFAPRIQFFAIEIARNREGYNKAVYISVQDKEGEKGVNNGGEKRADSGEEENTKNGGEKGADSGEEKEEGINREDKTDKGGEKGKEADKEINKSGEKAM
row,Target,log2 fold change
1,"OSBP (peptide sequence: TRIPYKPNYSLNLWSIMK, peptide start residue: 407) (UniProt P22059)",0.573
2,"RPL4 (peptide sequence: MFAPTKTWR, peptide start residue: 101) (UniProt P36578)",0.751
3,"UniProt P60842 (peptide sequence: ATQALVLAPTR, peptide start residue: 100)",0.334
4,"UniProt P45985 (peptide sequence: DIKPSNILLDR, peptide start residue: 229)",0.534
5,"LIMK1 (peptide sequence: VNADPDYLPR, peptide start residue: 546) (UniProt P53667)",-1.05
6,"UniProt O75170 (peptide sequence: ILEAWEANDHTQAAGGMR, peptide start residue: 456)",-0.977
7,"ULK2 (peptide sequence: IADFGFAR, peptide start residue: 163) (UniProt Q8IYT8)",-1.68
8,"UniProt O00567 (peptide sequence: LIAHAGSLTNLAK, peptide start residue: 308)",0.316
9,"UniProt Q9P289 (peptide sequence: NNPPTLVGDFTK, peptide start residue: 234)",-1.31
10,"UniProt Q8NEB9 (peptide sequence: SALMPAQLFFK, peptide start residue: 614)",-0.384
11,"UniProt Q8N4C8 (peptide sequence: GNALKEDCIAYICR, peptide start residue: 122)",-0.573
12,"SDAD1 (peptide sequence: TLYTHIVTDIK, peptide start residue: 136) (UniProt Q9NVU7)",-0.683
13,"UniProt P19784 (peptide sequence: HLVSPEALDLLDKLLR, peptide start residue: 292)",-2.25
14,"PRDX6 (peptide sequence: NFDEILR, peptide start residue: 156) (UniProt P30041)",0.443
15,"PDS5A (peptide sequence: SHDPEEAIRHDVIVTIITAAK, peptide start residue: 369) (UniProt Q29RF7)",0.622
16,"SGK3 (peptide sequence: FYAAEIASALGYLHSIK, peptide start residue: 265) (UniProt Q96BR1)",-1.54
17,"FER (peptide sequence: NCLVGENNVLK, peptide start residue: 689) (UniProt P16591)",-0.84
18,"UniProt Q9BVG4 (peptide sequence: LISSVDPQFLK, peptide start residue: 53)",-0.658
19,"UniProt O14920 (peptide sequence: AAMMNLLR, peptide start residue: 453)",0.5
20,"MOB2 (peptide sequence: ITDFQFK, peptide start residue: 35) (UniProt Q70IA6)",0.834
21,"RPL18A (peptide sequence: ARAHSIQIMKVEEIAASK, peptide start residue: 119) (UniProt Q02543)",0.524
22,"UniProt Q96CW1 (peptide sequence: TFITQQGIK, peptide start residue: 131)",0.558
23,"UniProt Q9Y6E0 (peptide sequence: AANVLLSEHGEVK, peptide start residue: 159)",-1.21
24,"GEMIN5 (peptide sequence: MLSTFKELFSEK, peptide start residue: 1352) (UniProt Q8TEQ6)",-1
25,"UniProt P06493 (peptide sequence: HPNIVSLQDVLMQDSR, peptide start residue: 60)",-1.19
26,"CDKL1 (peptide sequence: LCDFGFAR, peptide start residue: 693) (UniProt Q00532)",-0.936
27,"SLK (peptide sequence: LADFGVSAK, peptide start residue: 171) (UniProt Q9H2G2)",-3.91
28,"PKN3 (peptide sequence: TTNWQALLAR, peptide start residue: 820) (UniProt Q6P5Z2)",-2.37
29,"IRAK4 (peptide sequence: MGEGGFGVVYK, peptide start residue: 192) (UniProt Q9NWZ3)",-2.25
